# Screens as filed in PubChem BioAssay.
# MITF TRPM1 inh – MITF TRPM1 promoter inhibition in SK-MEL-5 cells; SK-MEL-5 TRPM1 promoter luciferase, 24 h; inhibition, % at 12.5 µM; 0.83% of 330,000 active;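 active = mean inhibition across replicates of 60% or more, whatever share of single replicates reaches that level; inconclusive = some that reach 60%, reason not given; inactive = mean inhibition across replicates below 60%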
# LMP1 NFkB inh – reduces LMP1-driven NF-kappaB luciferase signal | LMP1-induced NF-kappaB luciferase reporter cells, luminescence | inhibition, % at 12.5 µM | 0.69% of 350,000 active | AID 504558; in the data active = inhibition above about 41%; inconclusive = no clear call, values can overlap the other calls;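 note: 0% = neutral control wells and 100% = reference inhibitor control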
# esBAF inh – SWI/SNF esBAF complex inhibition; mouse ES cells, Bmi1-luciferase knock-in reporter, 24 h; 100% = twice the neutral-well signal; reporter increase, % at 12.5 µM; 2% of 350,000 active; in the data active = activation above about 40%; inconclusive = no clear call, values can overlap the other calls;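 note: 0% = median of the plate's neutral control wells and 100% = double that signal; a rise in the Bmi1 reporter signal indicates esBAF inhibition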
# MITF TRPM1 HTS – increases MITF-driven TRPM1 promoter luciferase signal; SK-MEL-5 TRPM1-promoter luciferase, 24 h; % of positive control, neutral wells = 0; activation, % at 12.5 µM; 0.75% of 300,000 active; AID 588334;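 active = mean activation of at least 80% with every replicate also reaching 80%; inconclusive = mean reaches 80% but some replicate falls short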;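 note: 0% = neutral control wells and 100% = parthenolide positive control wells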
# Wnt act – Wnt/beta-catenin pathway activation | 1.2% of 300,000 active | AID 743398 | Wnt/beta-catenin reporter cell assay, activator, plate reader | activation, % at 9.35 µM; in the data active = activation above about 30%, passing the limit was not always enough; inconclusive = no clear call, values can overlap the other calls;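 note: 0% = neutral control wells and 100% = positive control wells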
# Statin myotox sup – protects C2C12 myotubes from simvastatin toxicity | ATP luminescence, 48 h; scaled: DMSO 0, geranylgeraniol control 100 | rescue of ATP level, % at 7.49 µM | 0.78% of 330,000 active | AID 602340;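 active = mean ATP rescue above about 67%, or every replicate alone reaching that limit, limit read from the data, passing the limit was not always enough; inconclusive = no clear call, values can overlap the other calls; inactive = mean under the limit and some replicate under it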;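 note: myotubes were challenged with 10 µM simvastatin during compound exposure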
# Numbers without * were called inactive; ? = inconclusive; nt = no result given. In the library only some 4% were active in any assay of this set; here they are far more common.
SMILES,MITF TRPM1 inh,LMP1 NFkB inh,esBAF inh,MITF TRPM1 HTS,Wnt act,Statin myotox sup
CCN(c1ccccc1)c1ncnc2c1cnn2-c1ccccc1,nt,-32.1,75.8*,nt,10.4,-15.3
Cc1ccccc1OCC(=O)N/N=C/c1ccc([N+](=O)[O-])o1,78.9*,-26.1,nt,-77.0,2.3,nt
CC(C)C(NC(=O)C1CCCCC1)C(=O)Nc1ccncc1 (stereo not drawn),1.1,-7.3,-2.0,-3.2,-1.9,124.4*
CCn1cc(C(=O)NCc2cccc(F)c2)c(=O)c2cc(F)c(N3CCN(C(=O)c4ccco4)CC3)cc21,31.7,12.8,22.9,-31.1,nt,78.7*
CC(=O)NC(c1ccc(Cl)cc1Cl)c1ccc2cccnc2c1O (stereo not drawn),51.6,68.6*,-28.1,nt,-1.0,3.8
Cc1ccc(S(=O)(=O)Nc2ccc3c(c2)C(=O)N([C@@H](C)CO)C[C@@H](C)[C@H](CN(C)S(=O)(=O)c2cccs2)O3)cc1,nt,nt,0.5,nt,nt,99.6*
CCn1c2c(c3cc(OCC(C)C)ccc31)CCCC2=O,-13.0,-2.1,1.0,10.6,-2.3,-9.3
CN1CCc2c(sc(/N=C/c3c[nH]c4ccccc34)c2C#N)C1,nt,nt,nt,nt,39.0*,nt
CCCN(CCC)CCCNC(=O)CC(C(=O)N1CCc2ccccc21)n1ccnc1 (stereo not drawn),14.0,-15.4,3.5,-12.5,nt,19.2
COCCCNC(=O)CS(=O)(=O)Cc1nc(-c2cccc(OC)c2)oc1C,3.5,-16.1,8.2,nt,nt,-0.9
CO[C@H]1CN(C)C(=O)c2cc(NC(=O)Nc3ccc(Cl)cc3)ccc2OC[C@H](C)N(C(=O)Nc2c(C)noc2C)C[C@@H]1C,nt,nt,12.4,nt,nt,33.3
COCCNC(=O)c1noc2c1CCc1cc(OC)ccc1-2,-75.7,-12.1,36.3,77.3,nt,6.8
COc1ccccc1/C=C/C(=O)Nc1ccc2c(c1)CCC2,-111.9,-36.7,nt,113.9*,28.4,nt
C=C1C(=O)C23C(O)C1CCC2C12COC3(O)C(O)C1C(C)(C)CCC2O (stereo not drawn),nt,nt,9.2,nt,-1.4,110.3*
O=S(=O)(c1ccc(Cl)c(Cl)c1)c1snnc1-c1ccccc1,88.0*,21.4,1.0,-87.6,nt,-68.5
CC(=O)Nc1cc2c(cc1[N+](=O)[O-])-c1ccc(F)cc1C2,0.8,-4.9,51.9*,1.2,2.7,-9.5
COc1ccc(CN(C)C[C@@H]2Oc3ccc(NS(=O)(=O)c4ccc(F)cc4)cc3CC(=O)N([C@H](C)CO)C[C@H]2C)cc1,nt,nt,1.5,nt,nt,74.8*
O=C(CN1CCN(Cc2ccc(Cl)cc2)CC1)N/N=C/c1cccc(F)c1,nt,nt,nt,nt,43.4*,nt
CN(C)C1(CNC(=O)Nc2ccccc2)CCCCC1,-7.2,42.5*,3.7,7.9,-1.7,0.3
CC(O)CN=c1cc(-c2ccccc2)oc2ccc(Cl)cc12 (stereo not drawn),-75.1,-37.4,-8.8,?,nt,-2.5
CC(C)(C)OC(=O)N[C@@H](Cc1ccccc1)c1nnc(SCC(N)=O)o1,-1.1,-6.7,2.9,nt,1.4,2.4
Cc1nc(Nc2nc3ccccc3o2)nc2c1CCC2,25.1,56.7*,-62.2,-21.9,nt,-7.1
COC(=O)CS(=O)(=O)c1nnc([C@H](Cc2ccccc2)NC(=O)OC(C)(C)C)o1,79.1*,2.5,nt,-79.7,nt,nt
CC(=O)N1CCN(C2=Nc3cccc4cccc2c34)CC1,-18.0,-6.4,16.7,19.6,11.0,13.6
CSc1nncn1/N=C/c1ccc([N+](=O)[O-])cc1,-9.4,0.0,nt,6.6,-0.1,nt
SMILES,MITF TRPM1 inh,LMP1 NFkB inh,esBAF inh,MITF TRPM1 HTS,Wnt act,Statin myotox sup
Cc1ccc(N(C(=O)C2CCC(=O)N2)C2(C(=O)NC3CCCCC3)CCCCC2)cc1 (stereo not drawn),11.8,4.5,-0.3,-9.8,5.9,119.3*
COc1cc(Br)cc(C(=O)N2CCc3ccccc32)c1OC,nt,-0.2,1.9,nt,1.1,22.6
CN(C(=O)COc1ccc(Cl)cc1Br)C1CCCCC1,-14.5,-4.9,47.5*,6.4,9.2,-53.2
COc1ccccc1-c1cc(C(=O)NCCN2CCOCC2)no1,-12.6,-5.0,-2.0,14.2,-0.1,nt
O=C(O)CN1C(=O)NC2(CCc3ccccc32)C1=O (stereo not drawn),0.6,-2.9,-2.7,2.4,-0.1,-3.9
COC(=O)c1cccc(NC(=O)c2cccc(OC)c2)c1,-48.9,-10.2,60.7*,53.2,28.2,-29.5
OCCn1c(-c2ccc3c(c2)OCO3)csc1=Nc1ccccc1,-16.1,3.6,78.5*,12.5,21.7,16.3
O=C(NC(=S)NC1CCCCCCCCCCC1)c1cccnc1,1.9,2.7,-2.4,-2.6,-3.9,-22.1
CCOc1ccc2nc(COC(=O)c3ccncc3)c(C(=O)c3ccccc3)[n+]([O-])c2c1,nt,nt,nt,nt,18.0,nt
COc1cccc(NC(=O)N(C)C[C@@H]2OCc3ccccc3-c3ccccc3C(=O)N([C@H](C)CO)C[C@@H]2C)c1,nt,nt,-1.8,nt,nt,-4.8
O=C(COC(=O)/C=C/c1cccc(F)c1)Nc1ncccn1,-8.5,-2.0,nt,10.8,0.9,nt
FC(F)(F)c1nnc2c(Sc3ccccn3)nc3ccccc3n12,46.3,-28.5,62.6*,-43.6,27.8,6.4
O=C(Nc1ccc2c(c1)OCO2)c1cc(C2CCCCN2C(=O)c2ccccc2)on1 (stereo not drawn),nt,nt,0.6,nt,3.1,-2.3
COc1ccccc1CNS(=O)(=O)c1cc(C(=O)NCC2CCCO2)c(Cl)cc1Cl (stereo not drawn),5.1,3.5,-7.9,-5.3,-2.1,2.8
O=[N+]([O-])c1ccccc1OCCCn1cnc2ccccc21,-101.3,-37.1,64.6*,103.9*,15.7,-4.3
C[C@H]1CN([C@@H](C)CO)C(=O)c2cc(C#CC3(O)CCCC3)cnc2O[C@@H]1CN(C)C(=O)Cc1cccnc1,nt,nt,-0.5,nt,nt,-7.8
COCCN(C(=O)C1CCCC1)c1c(N)n(Cc2ccccc2)c(=O)[nH]c1=O,10.0,5.2,-11.6,-9.4,0.1,1.5
O=C(Nc1ccccc1)c1cn2ccccc2n1,2.3,42.2*,nt,-1.6,16.5,nt
COc1cc(C(O)c2nc(-c3csc4ccccc34)cs2)ccc1F (stereo not drawn),nt,nt,3.0,nt,0.2,-82.1
Cc1cccc2c1cnn2C(=O)Nc1ccc(Br)cc1F,-55.4,-9.4,3.4,55.5,0.0,99.2*
Cn1c(=O)c([N+](=O)[O-])c(Cl)c2ccccc21,95.2*,14.3,-0.8,-94.5,-1.0,-55.8
COc1ccccc1CNC(=O)COC(=O)Cn1cnc2c1c(=O)n(C)c(=O)n2C,nt,-3.8,-1.7,nt,-1.1,2.9
O=C(CSc1nnc2ccccn12)c1ccc(OC(F)F)cc1OC(F)F,3.4,-21.6,15.4,nt,3.6,6.8
CCCNC(=O)CC(NS(=O)(=O)c1ccc(OC)cc1)c1ccco1 (stereo not drawn),0.3,-5.4,nt,0.8,1.0,nt
c1ccc(CN(Cc2cccs2)C(c2cccs2)c2nnnn2C2CCCC2)cc1 (stereo not drawn),8.6,5.0,-6.9,-9.1,nt,13.7
O=C(N/N=C/c1ccc(F)cc1)c1ccc(Br)cc1,-48.3,-19.3,37.0,51.6,5.6,6.5
O=C(/C=C/c1cccc2ccccc12)NCCC1=CCCCC1,-26.4,-7.7,7.0,22.9,-4.7,82.1*
CSc1nc2[nH]c3c(c2c2nncn12)CC(C)(C)OC3,-3.7,-10.2,-8.4,nt,-0.2,-7.7
